Records with an inconclusive call do not appear. A call without a number means that no potency is given here. The source made the active and inactive calls. The call rests on the fitted dose curve; in most records, active means well fitted cell-killing curve with a large enough effect in the repeat runs; inconclusive means weak or mixed curves; inactive means flat fitted curve, though single readings scatter.
Assay: qHTS assay to identify small molecule antagonists of the TGF-beta/Smad signaling pathway - cell viability counter screen (AID 1346824); further: nearly all actives have a fitted effect of over 50% in size
Conditions: SBE-bla HEK293T viability, CellTiter-Glo luminescence; series mostly up to 76.8 µM
Source text: U.S. Tox21 Program National Center for Advancing Translational Sciences [NCATS] NIH Chemical Genomics Center [NCGC] U.S. Environmental Protection Agency [EPA] National Institutes of Environmental Health Sciences [NIEHS] National Toxicology Program [NTP] U.S. Food and Drug Administration [FDA] Tox21 Assay Overview: Transforming growth factor beta (TGF-beta) superfamily consists of a large number of structurally related dimeric proteins that act as hormones or local mediators in regulating a wide range of biological functions. This superfamily includes TGF-betas themselves, the bone morphogenetic proteins (BMPs) and the activins. These ligands induce oligomerization of serine/threonine receptor kinases and phosphorylate the cytoplasmic signaling molecules of Smad protein family. CellSensor SBE-bla HEK 293T cell line (Life Technologies, Carlsbad, CA), responsive to TGF-beta was used to screen Tox21 10K compound library for identification of agonists/antagonists of the Smad signaling pathway. This cell line contains a beta-lactamase reporter gene under control of the Smad binding element (SBE) stably integrated into HEK 293T cells. Also cytotoxicity of the compounds was tested in parallel by measuring the cell viability using CellTiter-Glo assay system in the same wells.
Tox21 Assay Protocol Summary: SBE-bla HEK 293T cells were dispensed at 4,000/well in 5 uL of assay medium into black wall/clear-bottom 1536-well plates using a Multidrop Combi (ThermoFisher Scientific, Waltham, MA) dispenser. After the assay plates were incubated at 37 C and 5% CO2 for an overnight, 23 nL of compounds dissolved in DMSO, positive controls or DMSO only was transferred to the assay plate by a Pintool station (Kalypsys, San Diego, CA). Compound transfer was followed by the addition of 1 uL of 0.25 ng/mL TGF-beta1 or assay buffer using two separate tips of Flying Reagent Dispenser (FRD, Aurora Discovery, San Diego, CA). The assay plates were incubated at 37 C and 5% CO2 for 5 hr. One uL of LiveBLAzer B/G FRET substrate (Life Technologies) was added using a Flying Reagent Dispenser (FRD, Aurora Discovery, San Diego, CA) and the plates were incubated at room temperature for 2 hr. Fluorescence intensity (405 nm excitation, 460 nm and 530 nm emissions) was measured using an Envision plate reader (PerkinElmer, Shelton, CT). For cytotoxicity read, 4 uL of CellTiter-Glo reagent (Promega Corporation, Madison, WI) was added to each well of the assay plates using FRD. After 30 min incubation at room temperature, the luminescence intensity was measured using ViewLux plate reader (PerkinElmer).

SMILES | Potency
CC(C)COP(=O)(OCC(C)C)OCC(C)C | inactive
CCOP(=S)(OCC)Oc1nc(Cl)n(C(C)C)n1 | inactive
Nc1ccccc1Cl | inactive
CCCSC(=O)Cl | inactive
Cc1ncc2n1-c1ccc(Cl)cc1C(c1ccccc1F)=NC2 | inactive
OCCSCSCCO | inactive
Cc1cc(C)c(C(=O)P(=O)(C(=O)c2c(C)cc(C)cc2C)c2ccccc2)c(C)c1 | inactive
Cc1ccccc1CO[C@@H]1C[C@@]2(C(C)C)CC[C@]1(C)O2 | inactive
CNCC(=O)c1ccc(O)c(O)c1 | inactive
CCS(=O)(=O)C(C)(C)S(=O)(=O)CC | inactive
Fc1ccc(C2(Cn3cncn3)OC2c2ccccc2Cl)cc1 (stereo not given) | inactive
CC(C1CC1)C(O)(Cn1cncn1)c1ccc(Cl)cc1 (stereo not given) | inactive
COc1cccc2c1cc([N+](=O)[O-])c1c(C(=O)O)cc3c(c12)OCO3 | inactive
O=NN1CCN(N=O)CC1 | inactive
C=C(C)CN(CC)c1c([N+](=O)[O-])cc(C(F)(F)F)cc1[N+](=O)[O-] | inactive
OC(c1ccc(F)cc1)(c1cncnc1)c1ccccc1Cl (stereo not given) | inactive
C[C@@H]1CN(C2CCC(C#N)(c3ccc(F)cc3)CC2)CC[C@]1(C(=O)O)c1ccccc1 (stereo not given in full) | inactive
CC1(C)CON(Cc2ccccc2Cl)C1=O | inactive
COC(=O)C(c1ccccc1)C1CCCCN1 (stereo not given) | inactive
OCCBr | inactive

SMILES | Potency
CNC(=O)Oc1c(C(C)(C)C)cc(C)cc1C(C)(C)C | inactive
Clc1cccc(N2CCNCC2)c1 | inactive
O=C(NCO)NCO | inactive
CCOC(=O)N(C)C(=O)CSP(=S)(OCC)OCC | inactive
Cc1coc2c1CCC(C)C2 (stereo not given) | inactive
c1ccc(N2CCNCC2)cc1 | inactive
C1CCC(C2CCCCC2)CC1 | inactive
COc1cc2c(cc1OC)[C@@]13CCN4CC5=CCO[C@H]6CC(=O)N2[C@H]1[C@H]6[C@H]5C[C@H]43 | inactive
CNC(=O)Oc1ccccc1C1OCCO1 | inactive
COC(=O)c1c(C(F)F)nc(C(F)(F)F)c(C2=NCCS2)c1CC(C)C | inactive
CCS(=O)(=O)CCSP(=O)(OC)OC | inactive
CNC(=O)Oc1ccc(N(C)C)c(C)c1 | inactive
Cc1cccc(C#N)c1 | inactive
O=[N+]([O-])c1cccc2cccnc12 | inactive
COP(=S)(OC)Oc1c(Cl)cc(C)cc1Cl | inactive
ClC(Cl)C(Cl)Cl | inactive
CCSC(=O)N(CC)C1CCCCC1 | inactive
C[C@]12CC[C@H]3[C@@H](CC=C4C[C@@H](O)CC[C@@]43C)[C@@H]1CC[C@@H]2O | inactive
O=[N+]([O-])c1cccc(O)c1 | inactive
NC(=O)O | inactive

Source: PubChem BioAssay (Tox21)
